Test results reported in publication PMC4336329 (PLoS ONE, 2015).
Out of some 310,000 compounds screened, about 14,000 (4.5%) showed an effect of 50% or more. Effects have a minus sign here. This excerpt belongs to a sample that is enriched for strong results.

Each compound was assayed against human ether-à-go-go-related gene (hERG) potassium channel (human, UniProt Q12809) (assay: primary screen, population patch clamp on CHO cells stably expressing hERG; higher = less effect of the substance).
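Note: peak tail current of the secondary pulse compared with the same well before compound.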

Chain of human ether-à-go-go-related gene (hERG) potassium channel (Q12809 whole entry, looked up): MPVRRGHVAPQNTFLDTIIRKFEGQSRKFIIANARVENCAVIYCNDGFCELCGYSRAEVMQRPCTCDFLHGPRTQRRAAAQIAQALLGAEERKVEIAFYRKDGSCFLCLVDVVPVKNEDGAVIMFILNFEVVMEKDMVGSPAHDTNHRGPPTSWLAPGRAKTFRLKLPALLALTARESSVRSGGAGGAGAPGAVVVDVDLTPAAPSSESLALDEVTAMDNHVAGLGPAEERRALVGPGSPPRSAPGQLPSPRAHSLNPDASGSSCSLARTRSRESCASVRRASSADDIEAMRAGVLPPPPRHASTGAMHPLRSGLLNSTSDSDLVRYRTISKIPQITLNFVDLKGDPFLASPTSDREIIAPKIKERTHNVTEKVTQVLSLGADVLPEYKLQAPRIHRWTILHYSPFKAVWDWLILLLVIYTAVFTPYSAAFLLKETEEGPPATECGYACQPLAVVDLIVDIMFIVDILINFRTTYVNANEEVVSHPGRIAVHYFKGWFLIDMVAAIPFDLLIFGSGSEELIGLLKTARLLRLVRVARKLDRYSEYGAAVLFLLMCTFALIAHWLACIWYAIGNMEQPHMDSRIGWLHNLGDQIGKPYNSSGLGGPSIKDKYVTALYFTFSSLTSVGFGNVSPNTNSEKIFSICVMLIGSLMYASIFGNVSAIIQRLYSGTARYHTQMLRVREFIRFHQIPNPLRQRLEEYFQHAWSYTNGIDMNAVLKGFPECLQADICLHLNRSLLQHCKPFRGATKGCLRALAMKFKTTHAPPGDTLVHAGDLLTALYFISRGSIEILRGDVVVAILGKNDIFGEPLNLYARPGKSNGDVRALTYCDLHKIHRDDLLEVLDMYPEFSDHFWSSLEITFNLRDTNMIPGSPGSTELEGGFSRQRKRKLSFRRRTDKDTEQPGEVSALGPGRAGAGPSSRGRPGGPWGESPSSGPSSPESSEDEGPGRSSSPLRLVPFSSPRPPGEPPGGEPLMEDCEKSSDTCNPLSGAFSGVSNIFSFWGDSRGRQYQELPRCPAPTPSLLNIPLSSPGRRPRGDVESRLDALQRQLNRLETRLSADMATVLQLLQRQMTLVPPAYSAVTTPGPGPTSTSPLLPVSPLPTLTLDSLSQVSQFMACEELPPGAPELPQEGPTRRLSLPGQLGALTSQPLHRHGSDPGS

Row | SMILES | hERG current change (%, negative = inhibition) at 10uM [%]
1 | CCCCCC1CC(/C(C)=N/NC(N)=O)OC1=O (stereo not shown) | -7.05
2 | CN(CC(=O)NCCc1ccccn1)S(=O)(=O)c1ccc(Cl)cc1 | -17
3 | COCCCNC(=O)C1CCN(S(=O)(=O)N(CC(C)C)CC(C)C)CC1 | 13.4
4 | CCOc1ccc(-c2cnc3n2CCC3)cc1.Cl | -18.3
5 | COc1ccc(Cc2nnc(NC(=O)c3ccco3)s2)cc1OC | 5.42
6 | COc1ccccc1N1CCN(C(=O)c2nn(C)c3c2CS(=O)(=O)c2ccccc2-3)CC1 | 2.07
7 | CCC(=O)Nc1ccc(S(=O)(=O)Nc2ccc(Cl)nn2)cc1.Cl | 11.7
8 | CC1(C)N(OCc2ccccc2)C(=O)C(=O)N(OCc2ccccc2)C1(C)C | -6.11
9 | CCOC(=O)C1C(=O)C=C(/C=C/c2ccccc2)CC1c1ccc(Cl)cc1 (stereo not shown) | -0.716
10 | O=C(O)C(=O)O.O=C(c1ccc(F)cc1)N1CCN(C2CC3CCC2C3)CC1 (stereo not shown) | -2.85
11 | Cc1ccc(C)c(OCc2cc(C(=O)N3CCN(c4ccccc4)CC3)no2)c1 | -31.4
12 | O=C(OCc1nnc(-c2ccccc2)o1)C1CC(=O)N(CCc2ccccc2)C1 (stereo not shown) | -31
13 | CC(=C/c1ccco1)/C=N/NC(=O)Cc1cccn1C | -6.63
14 | COC(=O)CSc1cc(C)nc2ccc(OC)cc12 | 1.44
15 | CCOc1ccc(CN(CCO)CCO)cc1[N+](=O)[O-].Cl | -62.9
16 | Cc1cccc(NC(=O)Nc2cccc(Oc3c(F)c(F)c(F)c(F)c3F)c2)c1 | 8.83
17 | Cc1ccnc(NC(c2cccnc2)c2ccc3cccnc3c2O)c1 (stereo not shown) | -22.5
18 | COc1cc(C2NC(=O)NC(c3ccccc3)=C2C(C)=O)ccc1OCC#N (stereo not shown) | -8.43
19 | COc1cc(/C=N/NC(=O)NC23CC4CC(CC(C4)C2)C3)ccc1OCC(N)=O | -57
20 | Cc1cc(NCCCn2ccnc2)n2ncc(-c3ccccc3)c2n1 | -67.6
21 | CN(C)c1ccc(CN2CCCCCC2)cc1 | -6.11
22 | CNC(=O)c1ccc(OCc2ccccc2)c(OC)c1 | 3.11
23 | COc1ccc(S(=O)(=O)N2CCCOC2CNC(=O)C(=O)NCCc2ccco2)cc1 (stereo not shown) | 4.42

Row | SMILES | hERG current change (%, negative = inhibition) at 10uM [%]
24 | Nc1nnc(SCC(=O)Nc2ccc(Cl)c(C(=O)O)c2)s1 | 19.8
25 | C#Cc1ccc([C@H]2C=C(C(=O)N3CCOCC3)O[C@@H](OCC)[C@@H]2CCCO)cc1 | 6.65
26 | CCOC(=O)c1cnc2ccc(Br)cc2c1NCCCN1CCOCC1 | -39
27 | CCOCCCNC(=O)c1ccc2c(c1)N(CC)C(=O)c1ccccc1S2=O (stereo not shown) | 16.2
28 | Cc1ccc(C(=O)NCC(=O)O)s1 | 23.8
29 | Cn1cnc2cc(NCc3ccccc3O)ccc21 | 6.3
30 | CCSCCc1nnc(NC(=O)Nc2cccc(C(F)(F)F)c2)s1 | 15.2
31 | COc1ccccc1CN1CCCC(N2CCN(c3ccc(F)cc3)CC2)C1 (stereo not shown) | -56.2
32 | Br.CCn1c2c(c(=N)c3c1CCC3)CCC2 | 0.642
33 | NC(=O)NC(CC(=O)NCCc1ccc(S(N)(=O)=O)cc1)c1ccccc1Cl (stereo not shown) | 6.81
34 | Cc1ccc(S(=O)(=O)Nc2c(C)n(C)n(-c3ccccc3)c2=O)c(C)c1 | 9.47
35 | Cc1ccc(C(=O)ON=C2CCN(c3ccc([N+](=O)[O-])cc3)CC2)cc1 | -60.9
36 | O=C(CN1CCN(C(=O)c2cccc(-n3cnnn3)c2)CC1)Nc1ccccc1Cl | -90.3
37 | COc1ccc(NC(=O)CSc2nnc(Cc3cccn3C)n2-c2ccc(F)cc2)cc1 | -21.7
38 | Cc1ccc(-n2cc(CNC(C)c3cnn(C)c3)c(-c3ccc(F)cc3)n2)cc1 (stereo not shown) | -40
39 | CCOC(=O)C1(CC2CC2)CCN(Cc2ccc(OC)cc2F)CC1 | -73.5
40 | COc1cc(CC(=O)OCC(=O)Nc2cc([N+](=O)[O-])ccc2Cl)cc(OC)c1OC | -50
41 | Cc1ccc(C)n1NC(=O)c1cccs1 | 9.98
42 | CCOC(=O)c1[nH]c2cc3c(cc2c1NC(=O)CN1CCc2ccccc2C1)OCO3 | -0.934
43 | COc1ccc(CNCC(O)(c2ccccc2)c2ccc(Cl)cc2)cc1 (stereo not shown) | -68.8
44 | C=CCOc1nc2c(c(=O)n(Cc3ccc(Cl)cc3)c(=O)n2C)n1C | -2.66
45 | CCNc1nc(NCC)nc(N/N=C/c2ccc(Br)cc2)n1 | -74.6
46 | O=C(CCc1nnc2ccc(NCc3ccco3)nn12)N1CCN(c2ccccc2F)CC1 | -20.5
